Test results taken from PubChem BioAssay (Tox21).
Results filed as inconclusive are left out. Entries that show only a call come without a potency. The source made the active and inactive calls. Calls follow the shape of the full dose curve.

molecular target: Muscarinic acetylcholine receptor M1 (Homo sapiens) (UniProt P11229); test: Cholinergic receptor muscarinic 1 (CHRM1) small molecule antagonists, cell-based qHTS assay (AID 1963588); settings: CHRM1-CHO antagonist mode, calcium flux fluorescence; series mostly up to 61.5 µM; also: nearly all actives have a fitted effect of over 40% in size
Sequence (P11229 whole entry, looked up): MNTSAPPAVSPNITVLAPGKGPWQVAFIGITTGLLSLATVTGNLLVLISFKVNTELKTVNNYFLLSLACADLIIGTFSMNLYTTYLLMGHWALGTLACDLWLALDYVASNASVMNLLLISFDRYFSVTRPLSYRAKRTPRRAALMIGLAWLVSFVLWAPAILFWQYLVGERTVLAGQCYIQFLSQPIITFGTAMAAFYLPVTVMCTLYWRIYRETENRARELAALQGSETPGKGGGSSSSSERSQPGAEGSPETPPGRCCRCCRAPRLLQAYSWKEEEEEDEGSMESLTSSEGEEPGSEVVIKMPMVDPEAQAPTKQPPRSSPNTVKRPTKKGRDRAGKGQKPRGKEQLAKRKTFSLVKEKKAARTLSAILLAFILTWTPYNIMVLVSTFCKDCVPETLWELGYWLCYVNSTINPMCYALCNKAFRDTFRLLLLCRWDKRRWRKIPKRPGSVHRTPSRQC
Description: National Center for Advancing Translational Sciences [NCATS]
Division of Preclinical Innovation [DPI]
U.S. Environmental Protection Agency [EPA]
National Institutes of Environmental Health Sciences [NIEHS]
National Toxicology Program [NTP]
U.S. Food and Drug Administration [FDA]
The CHRM1 is a muscarinic receptor. This receptor plays a crucial role in learning and memory processes and has long been identified as a promising therapeutic target for the improvement of cognitive decline in Alzheimer's disease (AD). The CHRM1-CHO cell line stably expressing human muscarinic acetylcholine receptor M1 (CHRM1) can be used for screening agonists and antagonists of interactions between CHRM1 and its ligands. The CHRM1-CHO Calcium Flux Assay is a homogeneous fluorescence-based assay for detecting the intracellular calcium level using FDSS kinetic plate reader system.
Tox21 Assay Protocol Summary:
CHRM1-CHO cells were dispensed at 1000 cells/3uL/well in 1536-well black-clear bottom plates using a Multidrop Dispenser. After the assay plates were incubated at a 37 C/5% CO2 incubator for 18 h, 3 uL of Dye Loading Buffer was transferred to the assay plate by a Flying Reagent Dispenser. The assay plates were incubated at 37 C for 1h. For antagonist mode, 23 nL of compounds dissolved in DMSO, positive controls or DMSO only was transferred to the assay plate by a pin tool. After 5 min incubation at room temperature, 1.5 uL of acetylcholine at 50nM was added to each well. The fluorescence intensity in the plates was measured using FDSS 7000EX kinetic plate reader for 3 min at 1 sec intervals. Each test compound was measured at 15 concentrations in three independent runs.
Potency is read from the fitted curve at half-maximal effect.

Row | SMILES | Potency | activity, negative = inhibition
1 | C1COCO1 | inactive | –
2 | O=C1c2ccccc2C(=O)c2cc(S(=O)(=O)O)ccc21 | inactive | –
3 | CCCCCCC(=O)c1ccccc1 | inactive | –
4 | O=S(=O)(O)c1cc(O)c2ccc(Nc3ccccc3)cc2c1 | inactive | –
5 | Cc1ccc(O)c([C@H](CCN(C(C)C)C(C)C)c2ccccc2)c1 | 0.0326 µM (active) | –
6 | CCN1CCN(C(=O)N[C@@H](C(=O)N[C@@H]2C(=O)N3C(C(=O)O)=C(CSc4nnnn4C)CS[C@H]23)c2ccc(O)cc2)C(=O)C1=O | inactive | –
7 | CCCCOCCOCCOCc1cc2c(cc1CCC)OCO2 | inactive | –
8 | COc1ccc(/C=C/c2cc(OC)cc(=O)o2)cc1 | inactive | –
9 | COC(C)(C)CC(C)=O | inactive | –
10 | C=Cc1ccc(C=C)cc1 | inactive | –
11 | CN1CCC(Nc2ncc3ncnc(Nc4ccc(F)c(Cl)c4)c3n2)CC1 | 8.18 µM (active) | –
12 | C=Cc1ccc(S(=O)(=O)O)cc1 | inactive | –
13 | O=C(NCc1ncc(C(F)(F)F)cc1Cl)c1c(Cl)cccc1Cl | inactive | –
14 | CCCCN(CCO)CCCC | inactive | –
15 | c1ccc(-c2ccc(-c3ccccc3)cc2)cc1 | – | 9.45% [at 12.6 µM] (inactive)
16 | CC/C=C/CCCCCCCCCCOC(C)=O | inactive | –
17 | CC(C)C(O)(c1ccc(OC(F)(F)F)cc1)c1cncnc1 (stereo not given) | inactive | –
18 | CCc1ccccc1 | inactive | –
19 | CCCCOC(=O)CCCCC(=O)OCCCC | inactive | –
20 | O=C(Nc1ccc2c(c1)Cc1ccccc1-2)C(F)(F)F | inactive | –

Row | SMILES | Potency | activity, negative = inhibition
21 | CCCC1CCC(=O)CC1 | inactive | –
22 | Nc1ccc2c(c1)CN1C(=O)c3ccccc3C1=N2 | – | 0.434% [at 12.6 µM] (inactive)
23 | CCOC(=O)/C=C/c1ccccc1 | inactive | –
24 | Cc1ccccn1 | inactive | –
25 | NC(=O)CCCCC1CCSS1 (stereo not given) | inactive | –
26 | CC(=O)OC(C)OC(C)=O | inactive | –
27 | CC1=C(O)C(=O)CO1 | inactive | –
28 | C[Si](C)(C)C | inactive | –
29 | CCCCCOc1ccccc1/C(=C\SC)n1ccnc1 | inactive | –
30 | CN(C)c1ccc(O)c2c1C[C@H]1C[C@H]3[C@H](N(C)C)C(=O)C(C(N)=O)=C(O)[C@@]3(O)C(=O)C1=C2O | inactive | –
31 | COC(=O)CCS | inactive | –
32 | CCc1ccc(C(c2ccc(CC)cc2)C(Cl)Cl)cc1 | inactive | –
33 | CCC/C=C(\C=O)CC | inactive | –
34 | [Cl][Bi]([Cl])([c]1ccccc1)([c]1ccccc1)[c]1ccccc1 | inactive | –
35 | CC(C)c1ccc2ncccc2c1 | inactive | –
36 | CCCCNCC | inactive | –
37 | Nc1ccc(O)c([N+](=O)[O-])c1 | inactive | –
38 | CC(O)(c1ccc(Cl)cc1)c1ccc(Cl)cc1 | inactive | –
39 | O=C(/C=C/c1ccccc1)OCCc1ccccc1 | inactive | –
40 | Nc1ccc(F)cc1 | inactive | –
